Compound activity from PubChem.
An excerpt weighted towards active compounds, which were near 7.9% of everything screened.
HT1080 IDH1KD tx: HT-1080 IDH1 knockdown cell toxicity (counter line); HT-1080 IDH1 knockdown viability, ATP luminescence, 48 h; 360,000 compounds, 2% hits; Potency, µM (highest dose often 46.1 µM), hits mostly cytotoxic
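After a 2 h attachment period, IDH1KD HT-1080 cells took pin-transferred compound for 48 h at 37 °C; ATP-based luminescence after 10 min room-temperature reagent incubation reported viability.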
MCF10A rereplic: DNA re-replication induction in MCF 10a cells | MCF 10A DNA re-replication, Hoechst nuclear intensity, 48 h | Potency, µM (top dose mostly 46.1 µM), usual class: activators | 350,000 compounds, 2.9% hits; also: nearly all actives have a fitted effect of over 50% in size
HT1080NT lethal: kills 2HG-producing HT-1080-NT fibrosarcoma cells; 360,000 compounds, 1.6% hits; HT-1080-NT fibrosarcoma viability, CellTiter-Glo ATP luminescence, 48 h; AID 686970; Potency, µM (titrated, usually from 46.1 µM), hits mostly cytotoxic;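 also: NT is the 2HG producing partner of a matched IDH1 knockdown line; nearly all actives have a fitted effect of over 55% in size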
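Compounds were tested in concentration-response format on HT-1080-NT cells for 48 hours at 37 degrees C. Cell viability came from CellTiter-Glo luminescence; curves were classified by r2, response magnitude and activity.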
KB-3-1 tox: KB-3-1 parental cell cytotoxicity; AID 1347075; Potency, µM (top dose mostly 46.1 µM), usual class: cytotoxic; 400,000 compounds, 1.4% hits; KB-3-1 viability, CellTiter-Glo ATP luminescence, 72 h; also: nearly all actives have a fitted effect of over 60% in size
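Here the drug-naive KB-3-1 line serves as comparator for MDR sub-line selectivity; cells received compound titrations, 72 h at 37 °C, then CellTiter-Glo readout.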
KB-V1 cytotox: kills drug-selected multidrug resistant KB-V1 cells; AID 1347076; 400,000 compounds, 3.4% hits; KB-V1 MDR cells viability, CellTiter-Glo, 72 h; Potency, µM (doses to about 46.1 µM), usual class: cytotoxic; also: nearly all actives have a fitted effect of over 60% in size
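Cytotoxicity via CellTiter-Glo luminescence after 72 h compound exposure at 37 degrees C. Cells: drug-selected KB-V1 line, DMEM phenol-red free plus 10% FBS. Compounds tested at multiple concentrations; normalized data fitted to concentration-effect curves.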
SW480 rerep: induces DNA re-replication in SW480 colon adenocarcinoma cells | SW480 DNA re-replication, Hoechst DNA content imaging, 48 h | Potency, µM (titrated, usually from 46.1 µM), actives largely listed as activators | 340,000 compounds, 1.8% hits; also: nearly all actives have a fitted effect of over 55% in size
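Treated cells incubate 48 hr (37 C, 5% CO2), are stained 40 min with Hoechst, and nuclear fluorescence is enumerated; a rise in nuclei with high DNA signal marks re-replication.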
Numbers stand for hits; 0 = inactive; ? = inconclusive; - = no result shown; ! = not active in a repeat; [ ] = remark or other dose. Calls follow the shape of the dose curve; as a rule, active = well fitted curve in the direction sought with a large enough effect; inconclusive = small, poorly fitted or top-dose-only effect, or another doubt; inactive = no such curve, though single readings can be large; an effect the other way counts as inactive or inconclusive.

SMILES	HT1080 IDH1KD tx	MCF10A rereplic	HT1080NT lethal	KB-3-1 tox	KB-V1 cytotox	SW480 rerep
CC(=O)NNC(=S)NC(=O)C(c1ccccc1)c1ccccc1	?	0	?	?	0	0
CC(C)Cn1c(SCc2nc3ccccc3c(=O)[nH]2)nc2ccccc2c1=O	0	11µM	0	0	0	?
COc1ccc(S(=O)(=O)NCC(c2ccc3c(c2)OCO3)N2CCN(C)CC2)cc1OC (centres undefined)	0	0	0	0	0	0
CCc1ccc(-n2c(SCC(=O)c3ccc4c(c3)NC(=O)CO4)nc3ccccc3c2=O)cc1	0	0	0	20.6µM	?	0
C=C(C)[C@@H]1C2=CC(C(=O)OC)=C(C[C@@H](C(=C)C)[C@H]3O[C@H]3C3=C[C@H]1OC3=O)O2	3.5µM	-	4µM	-	-	-
Oc1[nH]c2ccccc2c1N=NC(=S)N1CCOCC1	?	0	?	?	?	?
NS(=O)(=O)c1ccc(NC(=O)CN2C(=O)COc3ccc(Cl)cc32)cc1	-	-	-	0	0	-
COc1cccc(S(=O)(=O)Nc2cccc(C(=O)N3CCCC3)c2)c1	0	0	0	0	0	0
COc1ccc(Nc2nc(N)c(C(=O)c3ccc(F)cc3)s2)cc1	1.84µM	2.59µM	?	?	1.3µM	4.11µM
COc1ccc(C(=O)NCc2ccc3[nH]c(C)cc3c2)cc1OC	0	4.61µM	0	0	0	0
Cc1cc[n+](CC(=O)c2ccc(F)cc2)c2ccccc12	-	-	-	0	0	-
CN(CC(=O)Nc1ccc(S(=O)(=O)N2CCCC2)cc1)Cc1ccc(Cl)cc1Cl	0	0	0	0	13µM	-
COc1ccc(C(=O)Nn2c(CC(C)C)nc3cc(OC)c(OC)cc3c2=O)c(OC)c1	0	0	0	0	0	0
O=C1CCC(C(=O)OCC(=O)N2N=C3/C(=C\c4ccccc4)CCCC3C2c2ccccc2)N1 (centres undefined)	0	0	0	0	0	0
COCCCNC(=O)C(=O)Nc1ccc2c(c1)N(S(=O)(=O)c1cccs1)CCC2	2.31µM	1.3µM	?	1.16µM	1.03µM	1.03µM
COc1ccc(-c2ccc3oc(-c4ccc(OC)cc4)c(C#CCO)c3c2)cc1	16µM	?	21µM	0	0	26µM
COc1cccc2sc3cc(NCCCN4CCOCC4)ccc3c(=O)c12	0	18.4µM	0	0	0	0
CC(C)CN(C(=O)CN(C)S(=O)(=O)c1ccc(Cl)cc1)C1CCS(=O)(=O)C1 (centres undefined)	0	0	0	0	0	0
CC(C)c1ccc(S(=O)(=O)N2CCN(CC(=O)Nc3ccccc3C(F)(F)F)CC2)cc1	-	-	-	0	0	-
COc1ccc(-c2oc(=O)c3cc(OC)c(OC)cc3c2-c2ccc3c(c2)OCO3)cc1	0	0	0	0	0	?
COc1ccc(-c2ccnc(-c3ccc(O)cc3)n2)cc1	1.5µM	2.1µM	4.1µM	5.8µM	7.3µM	8.2µM
Cc1[nH]n(-c2ccccc2)c(=O)c1/C=N/NC(=O)c1cccc([N+](=O)[O-])c1	?	?	?	?	?	3.66µM
COc1ccc(NC(=O)c2ccc(N(C)S(C)(=O)=O)cc2)cc1OC	0	0	0	0	?	0
Cc1oc(-c2ccc3c(c2)OCCO3)cc1C(=O)O	?	0	?	?	15µM	0
COc1ccc(CCNc2cn[nH]c(=O)c2Cl)cc1OC	0	0	0	0	0	0
SMILES	HT1080 IDH1KD tx	MCF10A rereplic	HT1080NT lethal	KB-3-1 tox	KB-V1 cytotox	SW480 rerep
CCn1cc(S(=O)(=O)c2ccccc2)c(=O)c2cc(F)c(N3CCN(c4ccccc4)CC3)cc21	-	-	-	0	0	-
COc1cc2c(cc1OC)/C(=C/c1ccc(N(C)C)cc1)C=C2	-	-	-	0	?	-
COc1cc(Cl)c(CC(=O)NO)cc1OC	0	-	0	-	-	-
Fc1ccc(-c2nc(Nc3ccc(F)c(Cl)c3)nc3c2COc2ccccc2-3)cc1	-	-	-	0	0	-
COc1ccc(-c2csc(N(CCCN(C)C)C(=O)c3ccc(C(C)(C)C)cc3)n2)cc1	16.4µM	?	?	?	?	?
CC(=O)c1cccc(NC(c2ccc(F)cc2)c2nnc(-c3ccccc3)o2)c1 (centres undefined)	-	-	-	0	0	-
COc1cccc(NC(=O)CCC2CCN(C(=O)Cc3cccc(F)c3)CC2)c1	0	0	0	-	-	0
CCN(c1ccccc1)S(=O)(=O)c1cccc(C(=O)NCC(c2ccc(F)cc2)N2CCOCC2)c1 (centres undefined)	0	0	0	0	0	0
O=c1oc2ccc3ccccc3c2cc1-c1nc2ccccc2o1	0	?	0	0	0	18µM
CCOC(=O)c1cc(CC)sc1NC(=O)c1ccc(N2CCOCC2)c([N+](=O)[O-])c1	0	0	0[9.24 µM]	0	0	0
CCN1C(=O)/C(=C\N2CCN(c3ccc(F)cc3)CC2)SC1=S	0	0	0	0	2.59µM	0
CCCNC(=O)C(=O)Nc1ccc2c(c1)N(S(=O)(=O)c1cccs1)CCC2	?	14.6µM	?	?	?	18.4µM
CCCNC(=O)c1ccc2c(c1)nc(C)n2-c1cccc(C)c1	0	0	0	0	0	0
Cc1ccc(S(=O)(=O)N(C)C[C@@H]2OCc3cn(nn3)CCCC(=O)N([C@@H](C)CO)C[C@H]2C)cc1	0	-	0	0	?	-
C[C@H](O)[C@@H]1CN2CCc3c([nH]c4ccc(-c5ccc6c(c5)OCO6)cc34)[C@@H]2C[C@@H]1N(C)C(=O)Nc1cc(Cl)cc(Cl)c1	7.31µM	-	9.2µM	13µM	?	-
CCn1c(COc2ccccc2C)nnc1SCC(=O)Nc1ccc2c(c1)OCCO2	0	?	0	0	4.6µM	0
CCN1CCS/C1=C/C=C/C1=[N+](CC)CCS1	-	0	-	?	0	0
CCOC(=O)N1CCN(c2ccccc2OC)CC1	0	0	0	0	0	0
C/C=C/C(=O)N1c2ccc(C)cc2C(C)=CC1(C)C	0	0	0	0	0	0
CC1(C)CC(=O)C(N=Nc2ccc(-c3ccccc3)cc2)=C(O)C1	0	0.73µM	0	0	0	0
COc1cccc(NC(=O)CCCN2C(=O)C3CC=CCC3C2=O)c1 (centres undefined)	10µM	0	?	0	?	0
COc1ccc(C(=O)N/C(=C\c2cn(S(=O)(=O)N(C)C)c3ccccc23)C(=O)N2CCN(C)CC2)cc1OC	0	-	0	0	0	-
Cc1ccc(N(CC(=O)Nc2cc(Cl)ccc2Oc2ccccc2)S(C)(=O)=O)cc1C	0	0	0	?	20.6µM	0
COc1ccc2sc(N(CCCN(C)C)C(=O)c3ccc(S(=O)(=O)N4CCCc5ccccc54)cc3)nc2c1	0	?	0	0	21µM	?
CCOc1ccc(OCC)c(NC(=O)CC(C)n2nc(C)cc2C)c1 (centres undefined)	-	-	-	0	0	-
SMILES	HT1080 IDH1KD tx	MCF10A rereplic	HT1080NT lethal	KB-3-1 tox	KB-V1 cytotox	SW480 rerep
C=CCN=c1scc(-c2ccccc2)n1/N=C/c1ccccn1	18.4µM	?	18.4µM	1.46µM!	7.31µM!	?
CCN1C(=O)C(=Cc2cccc(OC)c2Oc2ccc([N+](=O)[O-])cc2[N+](=O)[O-])SC1=S	3.26µM	?	2.59µM	23.1µM	?	4.61µM
N#Cc1ccsc1NC(=O)CN1CCN(Cc2ccccc2)CC1	0	0	0	0	0	0
CCOc1ccccc1NC(=O)CC1C(=O)NCCN1C(=O)c1ccc(F)cc1 (centres undefined)	-	-	-	0	0	-
CC(C)c1ccc(Nc2nc3ccc(C(=O)c4ccccc4)cc3n3cnnc23)cc1	-	-	-	0	?	-
COc1ccc(C(C)(C)C)cc1NC(=O)c1[nH]c(C)c(C(C)=O)c1C	0	18.4µM	?	?	?	?
